Screens: PubChem, National Center for Advancing Translational Sciences (NCATS)
PLK1 PBD inh = blocks phosphopeptide binding to human PLK1 polo-box domain. Plk1 PBD binding of FITC phosphopeptide, fluorescence polarization. AID 720504. P53350. 360,000 tested, 2.8% active. Potency, µM, inactives show max response, negative = inhibition, hits mostly inhibitors; further: potency means the concentration at half of the fitted maximal effect; series mostly up to about 57 µM; nearly all actives have a fitted effect of over 65% in size
G9a block = inhibitors of human histone lysine methyltransferase G9a | Q96KQ7 | G9a H3K9 monomethylation, AlphaScreen, 2 h | Potency, µM (top dose mostly 102 µM), for the others: at the top dose activity, negative = inhibition, hits mostly inhibitors | 350,000 tested, 8.8% active | AID 504332; further: potency means the concentration at half of the fitted maximal effect; nearly all actives have a fitted effect of over 75% in size
Target sequence (Q96KQ7 913-1193 limits assumed): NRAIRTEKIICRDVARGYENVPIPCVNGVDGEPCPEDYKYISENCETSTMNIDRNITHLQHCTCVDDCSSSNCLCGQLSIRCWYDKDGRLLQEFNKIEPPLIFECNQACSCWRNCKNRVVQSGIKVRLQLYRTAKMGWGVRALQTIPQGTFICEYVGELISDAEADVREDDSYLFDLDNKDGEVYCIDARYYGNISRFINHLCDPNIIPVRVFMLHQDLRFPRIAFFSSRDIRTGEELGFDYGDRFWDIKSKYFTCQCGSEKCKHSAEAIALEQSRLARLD
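Chemiluminescent proximity detection of H3K9 monomethylation, read after 10 min bead incubation in the dark. Reaction: 20 nM G9a, 500 nM biotin-H3K9 peptide, 20 uM SAM cofactor, 2 h, room temperature, following 15 min enzyme-compound preincubation.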
Sfp PPTase inh = blocks B. subtilis Sfp PPTase activity; Q9F4F7; Biochemical Sfp PPTase activity, qHTS; Potency, µM, inactives show largest response in the series, negative = inhibition, hits mostly inhibitors; 310,000 tested, 3.5% active;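 further: the enzyme is Sfp with the accession as filed and its product quenches rhodamine fluorescence; potency means the concentration at half of the fitted maximal effect; 0% = enzyme reaction without inhibitor and -100% = no enzyme wells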
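Fluorescence-quenching assay: 15 nM Sfp-PPTase preincubated 15 min at room temperature with compound, then 5 uM rhodamine-CoA and 12.5 uM BHQ-2-labelled YbbR peptide added. Fluorescence (ex 525/em 598 nm) read at start and after 30 min; difference gives rate.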
CCT modulator = changes cytosolic chaperonin activity | purified chaperonin ATPase assay, HTRF ADP detection, 30 min | activity change, % (concentration not given with the values), hits read low | 360,000 tested, 0.3% active | AID 651819; in the data active means activity change below about -30%
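TRiC at 40 or 20 nM final (batch-dependent) in 30 mM Tris pH 7.4, 100 mM KCl, 5 mM MgCl2, 1 mM DTT, with compound at single 76 uM and 10 uM ATP, 30 min at 37 deg C. ADP detected by HTRF Transcreener, 665/615 ratio.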
Mm-Cpn inhibitor = inhibitors of Methanococcus maripaludis chaperonin TRiC (MmCpn) | Potency, µM (series often up to 76.9 µM), without a hit: at the highest dose activity, negative = inhibition, usual class: inhibitors | purified Mm-Cpn ATPase, ADP Transcreener TR-FRET | 330,000 tested, 0.031% active | AID 504842; further: potency means the concentration at half of the fitted maximal effect; nearly all actives have a fitted effect of over 80% in size
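Quantitative HTS used 25 nM Mm-CPN and 10 uM ATP in magnesium/KCl Tris buffer, pH 7.4, with 1 mM DTT. Hydrolysis ran 30 min at 37°C; ADP was read by HTRF.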
VDR inhibitor = vitamin D3 receptor (human) inhibition; VDR-SRC2-3 peptide fluorescence polarization, 2 h; P11473; 400,000 tested, 0.93% active; Potency, µM, for inactives: max response, negative = inhibition, most hits filed as inhibitors; further: potency means the concentration at half of the fitted maximal effect
Target sequence (P11473 whole entry, looked up): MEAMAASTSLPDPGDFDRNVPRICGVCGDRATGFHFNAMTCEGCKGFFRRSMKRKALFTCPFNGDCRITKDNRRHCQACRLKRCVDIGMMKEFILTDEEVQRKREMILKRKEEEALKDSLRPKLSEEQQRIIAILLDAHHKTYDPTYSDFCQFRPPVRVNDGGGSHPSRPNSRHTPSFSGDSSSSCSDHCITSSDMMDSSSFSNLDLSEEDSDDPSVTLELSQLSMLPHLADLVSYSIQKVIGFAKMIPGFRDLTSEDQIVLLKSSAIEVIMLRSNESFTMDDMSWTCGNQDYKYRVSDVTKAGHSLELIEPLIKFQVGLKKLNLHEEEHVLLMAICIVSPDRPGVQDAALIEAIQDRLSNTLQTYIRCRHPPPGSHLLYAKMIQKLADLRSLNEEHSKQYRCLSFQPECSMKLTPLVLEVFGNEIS
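Fluorescence polarization assay measuring small-molecule disruption of VDR binding to the coregulator peptide SRC2-3. Compounds were pin-transferred (23 nl) into the reagent mix and incubated 2 h at room temperature before reading.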
Numbers without * were called inactive; ? = inconclusive; . = no result shown; ! = repeats disagree; [ ] = dose if it differs, or a comment. A selection: hits, their analogues and other compounds. The true share with any hit is near 10%. Unless noted, the call rests on the fitted dose curve; in most records, active means well fitted curve in the direction sought with a large enough effect; inconclusive means small, poorly fitted or top-dose-only effect, or another doubt; inactive means no such curve, though single readings can be large; an effect the other way counts as inactive or inconclusive. Unless noted, on the % scale 0 is the no-effect control and ±100 the full control effect.

SMILES	PLK1 PBD inh	G9a block	Sfp PPTase inh	CCT modulator	Mm-Cpn inhibitor	VDR inhibitor
Cc1ccc(NC(=O)Cn2c(CCC(=O)O)ccc2-c2cccs2)cc1Cl	-8%	45µM*	40µM*	-1	-1%	2%
CCOc1ccc(N2C(=O)CC(N3CCN(c4ccc(F)cc4)CC3)C2=O)cc1 (stereo not drawn)	1%	45µM*	18%	1	2%	-5%
Cc1ccc(O)c(C(=O)/C=C/c2ccc3c(c2)OCCCO3)c1	-2%	7.1µM*	-14%	-5	1%	?
CCC(=O)Nc1ccc2nc(C3CC3)n(Cc3ccc(C(C)(C)C)cc3)c(=O)c2c1	12µM*	28%[12.7 µM]	2%	1	1%	?
COc1cc(C(=S)N2CCOCC2)cc(OC)c1OS(=O)(=O)c1ccc(Cl)cc1	13µM*	-12%[0.501 µM]	45µM*	-2	-1%	89µM*
S=c1[nH]nc(COc2ccccc2)n1/N=C/c1ccccc1Br	?	8.9µM*	2%	-3	0%	-19%
O=C(NCCN1CCCCC1)c1ccc(Cn2c(SCc3cccc(F)c3)nc3cccnc32)cc1	.	-24%[59 µM]	.	.	.	7%
Oc1ccc(Cl)cc1N=Cc1sc2ccccc2c1Cl	-12%	?	-21%	-2	-5%	-4%
COc1cc(/C=C2\N=C(C)OC2=O)cc(Cl)c1OC(C)=O	-22%	40µM*	?	-3	2%	?
Cc1ccccc1Cc1c(C)nc2c(C(=O)NCc3ccco3)cnn2c1C	-22%	?	50µM*	-1	-5%	?
O=C(Nc1nnc(N2CCCCCC2)s1)Nc1cc(F)ccc1F	.	-5%[59 µM]	.	.	.	4%
CN(/N=C/c1ccc(-c2ccc([N+](=O)[O-])cc2)o1)c1ccccc1	15%	-5%	-4%	-2	-6%	-2%
COc1ccc(NC(=O)c2cnn(-c3ccc(F)cc3F)c2C2CCN(C(=O)OC(C)(C)C)CC2)cc1Cl	.	?	.	.	.	4%
Nc1nc(SCC(=O)c2ccc(Oc3ccccc3)cc2)n[nH]1	-27%	?	50µM*	-15	0%	-28%
Cc1ccc(C(C)C)c(OCCSc2nc3ccccc3n2CC(O)CO)c1 (stereo not drawn)	.	-41%[59 µM]	.	.	.	1%
COc1cc(OC)cc(C(=O)Oc2ccc(/C=N/Nc3nc4ccccc4s3)cc2OC)c1	-6%	28µM*	-19%	2	2%	2%
Cc1cccnc1NC(=O)CCC(=O)c1cccs1	-14%	?	.	0	3%	-6%
COC(=O)C1=C(C)OC(N)=C(C#N)C1c1ccc(OC)c(CSc2ccccn2)c1 (stereo not drawn)	-27%	16µM*	3%	0	-2%	1%
COC(=O)Nc1sc2c(c1C(=O)NC1CC1)CCCCCC2	-22%	?	32µM*	-3	-1%	-6%
O=[N+]([O-])c1ccccc1Nc1cccnc1	-5%	4%[12.7 µM]	.	-1	1%	-12%
CCOC(=O)Cc1csc(SCC(=O)Nc2sc3c(c2C(N)=O)CCC3)n1	?	50µM*	-5%	1	-1%	8%
CCCN(CCO)Cc1ccc(Cl)c(Cl)c1	-1%	?	-19%	-2	-1%	-6%
O=C(c1nnsc1S(=O)(=O)c1ccc(Cl)cc1)N1CCOCC1	?	50µM*	16%	-4	0%	?
CCOC(=O)c1sc(NCc2ccco2)c(-c2nc3ccccc3s2)c1N	-11%	-14%[59 µM]	?	-3	-19%	0%
O=C(Nc1ccc2oc(-c3ccncc3)nc2c1)c1ccc(Br)o1	-6%	32µM*	4%	2	0%	-4%
SMILES	PLK1 PBD inh	G9a block	Sfp PPTase inh	CCT modulator	Mm-Cpn inhibitor	VDR inhibitor
CCc1cccc2nc3c(c([Si](CC)(CC)CC)c12)Cn1c-3cccc1=O	.	.	79µM*	.	.	.
CCOc1ccc(Nc2ncnc3c2nc2n3CCCCC2)cc1	.	15%[59 µM]	.	.	.	-3%
O=C(CNCc1ccco1)Nc1cc(S(=O)(=O)N2CCOCC2)ccc1N1CCOCC1	-13%	.	.	0	-1%	-8%
Cc1ccc(C)c(CN2C(=O)N(c3cc(Cl)ccc3C)S(=O)(=O)c3ccccc32)c1	.	1%[59 µM]	.	.	.	15%
CCCCOC(=O)Nc1ccc(N2CCOCC2)cc1	1%	7.1µM*	6%	1	1%	9%
O=C(CCS(=O)(=O)c1cc(Br)cc2c1N(C(=O)C1CC1)CC2)N1CCN(c2cccc(C(F)(F)F)c2)CC1	.	-28%[59 µM]	.	.	.	5%
COCCN(C(=O)COC(=O)c1ccc(Cl)s1)c1c(N)n(Cc2ccccc2)c(=O)[nH]c1=O	-5%	?	.	-2	-5%	-4%
CCN1C(C(=O)c2ccccc2)=C(OC(=O)c2ccc(Cl)cc2)c2ccccc2S1(=O)=O	.	-48%[59 µM]	.	.	.	-1%
C[C@@H]1O[C@H](O[C@@H]2[C@H](C)O[C@H](O[C@@H]3[C@H](C)O[C@H](O[C@H]4CC[C@]5(C)[C@@H](CC[C@@H]6[C@H]5C[C@@H](O)[C@]5(C)[C@@H](C7=CC(=O)OC7)CC[C@]65O)C4)C[C@@H]3O)C[C@@H]2O)C[C@H](O)[C@@H]1O	.	26%[21.5 µM]	-7%	.	.	-2%
CCN(C(=O)CSc1nc2ccccc2n1CC(=O)Nc1ccccc1C)c1ccccc1	.	-7%[12.7 µM]	.	.	.	8%
O=C(/C=C/Nc1cccc([N+](=O)[O-])c1)c1cccs1	-1%	40µM*	-16%	1	-10%	-5%
COc1ccc(NC(=O)CN2C(=O)NC3(CC(C)CC(C)(C)C3)C2=O)cc1S(=O)(=O)N1CCCCC1 (stereo not drawn)	-2%	16µM*	.	0	1%	-18%
Clc1ccccc1-c1nnc2sc(-c3cccs3)nn12	?	35µM*	?	1	-7%	-3%
COc1ccccc1OCCn1c(-c2ccc(Br)cc2)nc2ccccc2c1=O	.	-2%[59 µM]	.	.	.	-6%
CSc1ccc(CCNC(=O)CCn2c(=O)c3cccn3c3ccc(F)cc32)cc1	.	-31%[59 µM]	.	.	.	16%
O=C(Nc1ccccc1C(=O)OCc1cc(=O)n2c3c(sc2n1)CCCC3)c1cccc(Cl)c1	.	10%[59 µM]	.	.	.	6%
Cc1ccc(CN2CCC(CNS(=O)(=O)c3ccc(-c4ccc(=O)[nH]n4)s3)CC2)cc1	30µM*	.	5%	0	1%	?
